# Assay outcomes (PubChem)
# Sampled rows, rich in hits. Any-hit rate of the full collection: about 5.9%.
# GLP-1R agonist: agonists of human GLP-1 receptor. P43220. HEK293 GLP-1R CRE-luciferase, luminescence, 4-6 h; cells express a hypersensitive GLP-1R form. Potency, µM (highest dose often 45.6 µM), for inactives: at the top dose activation, hits mostly activators. actives 0.007% (n = 380,000); further: % of control where 0% means no effect
# RORg inh: ROR gamma (mouse) transcription inhibition; P51450; actives 5.4% (n = 310,000); Drosophila S2 Gal4-RORgamma UAS-luciferase reporter, 20 h; Potency, µM (top dose mostly 53.6 µM), without a hit: top-dose activity change, negative = inhibition, usual class: inhibitors; further: on the % scale 0 is the no-effect control and ±100 the full control effect; nearly all actives have a fitted effect of over 60% in size
# Target sequence (P51450 whole entry, looked up, the tested form may be a part): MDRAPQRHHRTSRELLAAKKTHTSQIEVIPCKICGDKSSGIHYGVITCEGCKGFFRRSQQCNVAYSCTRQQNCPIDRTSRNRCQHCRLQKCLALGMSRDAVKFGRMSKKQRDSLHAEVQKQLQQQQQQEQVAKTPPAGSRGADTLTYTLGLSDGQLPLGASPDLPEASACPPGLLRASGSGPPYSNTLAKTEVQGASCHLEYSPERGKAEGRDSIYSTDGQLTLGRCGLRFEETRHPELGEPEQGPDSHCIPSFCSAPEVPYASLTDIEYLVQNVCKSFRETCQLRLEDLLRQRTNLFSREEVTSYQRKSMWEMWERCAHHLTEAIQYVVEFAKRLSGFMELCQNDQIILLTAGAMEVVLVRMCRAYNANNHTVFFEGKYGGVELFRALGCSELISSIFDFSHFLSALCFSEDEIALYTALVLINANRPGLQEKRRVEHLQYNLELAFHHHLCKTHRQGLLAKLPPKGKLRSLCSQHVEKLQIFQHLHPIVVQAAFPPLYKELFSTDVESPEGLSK
#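 Stable Schneider cell line, Gal4 DNA-binding domain fused to ROR gamma, UAS-luciferase. Cmpd 1 hr RT → CuSO4 700 uM final → 20 hr RT → luciferase reagent 10 min → luminescence.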
# GLP-1R inv ag: acts as inverse agonist at human GLP-1 receptor; P43220; HEK293 GLP-1R CRE-luciferase, luminescence, 24 h; GLP-1R form is constitutively active; Potency, µM (doses to about 38.3 µM), for the others: at the top dose activity change, negative = inhibition, usual class: inhibitors; actives 1.6% (n = 410,000); AID 624417; further: on the % scale 0 is the no-effect control and ±100 the full control effect; nearly all actives have a fitted effect of over 55% in size
#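 GLP-1R inverse agonism mode: basal reporter luminescence in engineered HEK293 cells measured after one day of compound exposure at 37 deg C, with a 12 min room-temperature detection step.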
# VP16 counter: inhibits Gal4-VP16 luciferase reporter, ROR gamma counter-screen | Drosophila S2 Gal4-VP16 UAS-luciferase, luminescence, 20 h | Potency, µM (series often up to 53.6 µM), inactives show at the top dose activity, negative = inhibition, most hits filed as inhibitors | actives 3.5% (n = 310,000);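 further: Gal4-VP16 expression switched on by copper sulfate through the metallothionein promoter; on the % scale 0 is the no-effect control and ±100 the full control effect; nearly all actives have a fitted effect of over 50% in size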
# GLP1R cytotox: cytotoxicity in counter-screen for GLP-1R inverse agonists | HEK293 cAMP-luciferase reporter cells, luminescence, 24 h | Potency, µM (top dose mostly 38.3 µM), inactives show top-dose activity change, negative = inhibition, most hits filed as inhibitors | actives 0.13% (n = 410,000) | AID 624418;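 further: loss of luciferase light is scored as toxicity; on the % scale 0 is the no-effect control and ±100 the full control effect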
#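 Here, cytotoxicity is scored as loss of luminescence. The MLSMR collection was tested on cells seeded in medium containing 10% Nu serum, with a 24 hr compound exposure preceded by 12 hours of culture.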
# Active calls of the source: *; ? = inconclusive; / = no result given; [ ] = another dose, or the depositor's remark. The call rests on the fitted dose curve; in most records, active means well fitted curve in the direction sought with a large enough effect; inconclusive means small, poorly fitted or top-dose-only effect, or another doubt; inactive means no such curve, though single readings can be large; an effect the other way counts as inactive or inconclusive. Potency means the concentration at half of the fitted maximal effect.
SMILES,GLP-1R agonist,RORg inh,GLP-1R inv ag,VP16 counter,GLP1R cytotox
CC1(C)c2ssc(=S)c2-c2ccccc2N1C(=O)CSC1=NCCS1,-10%,11µM*,?,0%,-2%
CCC(=O)O[C@]1(C(=O)CCl)[C@@H](C)CC2C3C[C@H](F)C4=CC(=O)C=CC4(C)[C@@]3(F)C(O)CC21C (stereo partly specified),-1%,-16%,/,-7%,/
O=C1CCC(/C=C/c2ccccc2)=NN1Cc1ccccc1Cl,1%,0%,10µM*,6%,11%
O=C(N/N=C/c1ccc(N2CCOCC2)o1)c1ccccc1[N+](=O)[O-],-5%,13µM*,4%,?,-4%
Cc1ccc(Cl)cc1NC(=O)c1ccccc1OCC(=O)Nc1ccc(Cl)cc1,1%,?,-16%,11µM*,-10%
CCNC(=O)c1ccc2c(c1)nc1n2CCCCC1,/,/,-8%,/,-7%
O=[N+]([O-])c1ccc(COc2cccc(CNc3ccc(F)cc3)c2)cc1,4%,23%,0%,5%,-2%
O=c1c2cc(Cl)ccc2nc(-c2ccccc2)n1O,5%,6.3µM*,?,1%,-5%
C=CCNC(=S)N/N=C/c1ccc(C(F)(F)F)cc1,-5%,0.71µM*,?,2.8µM*,?
CCCCN(CCCC)C(=O)CSc1nnc2n(C)c(=O)c3c4c(sc3n12)CCCC4,1%,?,?,4.5µM*,-4%
Cc1ccccc1NC1=CC(=O)CC(C)(C)C1,21%,-18%,-9%,5%,1%
CC1(C)CC(=O)c2sc(NC(=O)c3cccs3)nc2C1,-12%,5µM*,-25%,5.6µM*,11%
CCOC(=O)c1c(-c2ccc(OC)cc2)csc1/N=C/C1C(=O)CCCC1=O,19%,3.2µM*,?,?,?
CCCCCCCC[N+](C)(C)CCCCCCCC,-1%,/,/,/,/
CC(C)c1cccc2c([Si](C)(C)C)c3c(nc12)-c1cccc(=O)n1C3,/,0%,/,-13%,/
COc1ccc(-c2cn3c(n2)sc2cc(C(=O)NCCC4=CCCCC4)ccc23)cc1,/,/,16%,/,3%
Cc1ccc2c(Cl)c(C)c(N3CCCCC3)nc2n1,18%,4µM*,7.1µM*,?,?
Cc1ccc(NC(=S)N2CCCN(Cc3ccc(F)cc3)C2)c(C)c1,12%,13µM*,?,?,-26%
CCOc1cccc(CNc2ccc(O)cc2)c1OCc1ccc(Cl)cc1Cl,14%,16µM*,?,?,-31%
COc1cc(C2CC(=O)Nc3c2c(=O)n(C)c2ncnn32)cc(OC)c1OC (stereo unspecified),2%,/,5%,/,-2%
COCC(=O)N1CCC2(CC1)CCN(c1cccc(-c3ccccc3)c1)CC2,/,9%,/,9%,/
O=C1CCCc2cc(S(=O)(=O)N3CCCC(C(=O)NCc4ccccc4Cl)C3)ccc2N1 (stereo unspecified),9%,/,-13%,/,-9%
S=C(Nc1ccc(Cl)cc1)N1CCN(Cc2ccccc2)CC1,-3%,11µM*,?,-28%,-16%
O=C(Nc1ccc2c(c1)CCCN2C(=O)c1cccs1)c1ccccc1Cl,/,/,?,/,-19%
S=c1[nH]nc(COc2ccc(Cl)cc2)o1,-13%,6.3µM*,9%,?,-1%
SMILES,GLP-1R agonist,RORg inh,GLP-1R inv ag,VP16 counter,GLP1R cytotox
Cc1ccc(N2CC(NC(=O)/C=C\c3ccc4c(c3)OCO4)CC2=O)cc1C (stereo unspecified),/,/,-23%,/,-11%
COC(=O)C1=C(C)C(c2ccc(OC)cc2)NC(=S)N1 (stereo unspecified),2%,10µM*,0%,-3%,-1%
N=c1oc2cc(O)ccc2cc1C(=O)Nc1ccc(Cl)cc1,-4%,2.2µM*,18%,2µM*,399%
CCCCCCCN(C(=O)CCl)c1cccc(C)c1,-14%,?,?,?,6%[1.53 µM]
S=c1[nH]nc(-c2ccc3ccccc3n2)n1-c1ccc(Cl)cc1,2%,1.1µM*,0%,1.4µM*,?
COc1cccc(NC(=O)c2oc3ccccc3c2NC(=O)C23CC4CC(CC(C4)C2)C3)c1,/,/,4%,/,9%
C[C@@H](c1ccccc1)N1C(=O)[C@H]2[C@@H]3[C@H](O)[C@H](O)CC(=O)[C@H]3CC[C@H]2C1=O,/,11%[10 µM],/,-4%[10 µM],/
COc1ncnc2c1sc1nc(-c3ccccc3)c3c(c12)CCCC3,5%,2%,7%,-8%,33%
FC(F)(F)c1cccc(NC(=S)NCCc2ccccn2)c1,-1%,4µM*,0%,11µM*,-24%
O=c1c2nncn2ccn1-c1ccc(F)c(F)c1,1%,/,7%,/,-1%
COc1ccc(S(=O)(=O)Nc2cc3c(C(C)=O)c(C)oc3c3ccccc23)cc1,5%,-33%,?,5%,?
O=C(CCCCn1c(=S)[nH]c2ccsc2c1=O)NCc1ccc2c(c1)OCO2,5%,14µM*,19%,-21%,-7%
O=C(CSc1cn(CC(=O)N2CCCCC2)c2ccccc12)Nc1ccccc1F,/,/,-9%,/,-1%
CC(C(=O)Nc1ccc2c(c1)OCO2)N(C)CC(=O)Nc1ccc(Cl)cc1 (stereo unspecified),8%,/,?,/,-15%
NOCc1ccccc1,/,-11%,/,-12%,/
O=C(CCCCn1c(=O)c2ccccc2n(Cc2ccccc2F)c1=O)NCc1ccccc1Cl,-1%,/,3%,/,3%
Cc1ccc2oc(Nc3nc(C)c(C)c(C)n3)nc2c1,-5%,?,6%,6%,-15%
CCCN1CCC(=O)N(CCSc2ccc(Br)cc2)CC1,/,17%,/,28%,/
CCN(CC(=O)NCCc1ccc(S(N)(=O)=O)cc1)Cc1nc2cc(OC)c(OC)cc2c(=O)[nH]1,9%,-26%,4%,0%,20%
CCCC1=Nc2cc(C(=O)NC(C)c3ccccc3)ccc2Sc2ccc(C)cc21 (stereo unspecified),-3%,/,4.5µM*,/,-19%
CCN(CC)CCNC(CC(=O)Nc1ccc(Cl)cc1Cl)C(=O)O (stereo unspecified),-17%,-10%,-3%,-3%,61%
COc1ccc(C(CC(=O)N2CCCC(C)C2)c2c(O)cc(OC)cc2OC)cc1 (stereo unspecified),-7%,2µM*,-1%,14%,2%
O=C(NCCC1=CCCCC1)C1CCCN(S(=O)(=O)c2cccc3cccnc23)C1 (stereo unspecified),1%,39%,7.9µM*,6%,?
C/C(Cn1nnc([N+](=O)[O-])n1)=N\NC(=O)c1ccc(O)cc1,5%,2.8µM*,11%,7.9µM*,-1%
CCCCCSc1ncnc2c1sc1nc(N3CCOCC3)c3c(c12)CCCC3,/,/,4%,/,-6%
O=C1C=C(N2CCOCC2)c2cccc3cccc1c23,-3%,/,90%,/,-14%
Cc1sc2ncn(CC(=O)N3CCN(c4ccccc4F)CC3)c(=O)c2c1S(=O)(=O)N1CCN(c2ncccn2)CC1,-2%,/,14%,/,1%
CCOC(=O)c1nnc(-c2ccccc2)nc1Oc1ccc(Cl)cc1,0%,20µM*,-4%,10µM*,-14%
Cc1nc2sc(-c3ccccc3)cc2c(=O)n1N,-4%,7.1µM*,?,?,4%
